The text below walks through data of PubChem BioAssay (EPA / NIEHS).

Test [1] is described as follows: BSK_3C_VCAM1: BioMAP Diversity Plus: 3C Assay for Vascular cell adhesion molecule 1 (VCAM1) Biomarker Activity (AID 2282999). The conditions noted are these: BioMAP 3C HUVEC, VCAM1 ELISA, cytokine-stimulated; actives raise or lower the signal. The procedure, abridged:
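Human umbilical vein endothelial cells (3C system), biomarker read by ELISA 24 h after dosing; bidirectional fit against DMSO baseline. Cytotoxicity tracked by SRB total-protein staining in parallel cultures at biomarker time.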

A short description of test [2]: BSK_4H_Eotaxin3: BioMAP Diversity Plus: 4H Assay for Eotaxin 3 Biomarker Activity (AID 2283000).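 Also: CCL26 protein level quantified by ELISA in parallel with SRB cytotoxicity check.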 The following applies: primary human endothelial cells (HUVEC); actives raise or lower the signal. The procedure, abridged: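 Human umbilical vein endothelial cells (BSK_4H system) dosed with test chemical; Eotaxin-3 (CCL26) measured by ELISA 24 h after dosing. Bidirectional curve fitting relative to DMSO negative control as baseline.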

For test [3], the target named is human Peroxisome Proliferator-activated Receptor alpha (PPARa), PPARA (gene 5465) (UniProt Q07869). The test can be described thus: ATG_PPARa_TRANS: Attagene TRANS-FACTORIAL HepG2 Assay for human Peroxisome Proliferator-activated Receptor alpha (PPARa) (AID 2283001; active = hit-call score of the fitted dose curve at least 0.9, where 1 is the maximum;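 as to AC50: potency for gain of reporter signal over DMSO so agonist or activator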). The procedure, abridged: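 HepG2 cells transiently transfected with multiplexed GAL4-UAS reporters driven by exogenous chimeric NR-Gal4 proteins; reporter mRNA measured after 24 h dosing. Read-out by RT-PCR, 6-FAM labelling, HpaI digestion and capillary electrophoresis; gain of signal versus DMSO.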
Chain of human Peroxisome Proliferator-activated Receptor alpha (PPARa), PPARA (gene 5465) (Q07869 whole entry, looked up, the tested form may be a part): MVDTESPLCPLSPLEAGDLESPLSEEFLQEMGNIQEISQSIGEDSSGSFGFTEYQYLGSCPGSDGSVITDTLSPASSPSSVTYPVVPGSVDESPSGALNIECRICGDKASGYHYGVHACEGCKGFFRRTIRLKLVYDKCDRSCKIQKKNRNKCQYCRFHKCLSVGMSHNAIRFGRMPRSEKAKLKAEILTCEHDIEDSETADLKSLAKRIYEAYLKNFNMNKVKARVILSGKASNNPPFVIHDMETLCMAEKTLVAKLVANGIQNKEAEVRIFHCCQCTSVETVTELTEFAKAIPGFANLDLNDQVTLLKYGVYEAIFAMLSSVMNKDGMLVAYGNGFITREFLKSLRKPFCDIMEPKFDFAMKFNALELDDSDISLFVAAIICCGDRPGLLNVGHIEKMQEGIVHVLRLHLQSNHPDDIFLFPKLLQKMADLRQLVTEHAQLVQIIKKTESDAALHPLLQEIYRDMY

In test [4] the target is human Peroxisome Proliferator-activated Receptor delta (PPARd), PPARD (gene 5467) (UniProt Q03181). In words: ATG_PPARd_TRANS: Attagene TRANS-FACTORIAL HepG2 Assay for human Peroxisome Proliferator-activated Receptor delta (PPARd) (AID 2283002; active = hit-call score of the fitted dose curve at least 0.9, where 1 is the maximum). The procedure, abridged: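 Fluorescence from capillary electrophoresis of labelled RT-PCR reporter fragments gives the signal; DMSO sets baseline. Cells: HepG2 transiently carrying GAL4-UAS reporter units plus chimeric nuclear receptor-Gal4 proteins, exposed to chemicals for 24 h.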
Chain of human Peroxisome Proliferator-activated Receptor delta (PPARd), PPARD (gene 5467) (Q03181 whole entry, looked up, the tested form may be a part): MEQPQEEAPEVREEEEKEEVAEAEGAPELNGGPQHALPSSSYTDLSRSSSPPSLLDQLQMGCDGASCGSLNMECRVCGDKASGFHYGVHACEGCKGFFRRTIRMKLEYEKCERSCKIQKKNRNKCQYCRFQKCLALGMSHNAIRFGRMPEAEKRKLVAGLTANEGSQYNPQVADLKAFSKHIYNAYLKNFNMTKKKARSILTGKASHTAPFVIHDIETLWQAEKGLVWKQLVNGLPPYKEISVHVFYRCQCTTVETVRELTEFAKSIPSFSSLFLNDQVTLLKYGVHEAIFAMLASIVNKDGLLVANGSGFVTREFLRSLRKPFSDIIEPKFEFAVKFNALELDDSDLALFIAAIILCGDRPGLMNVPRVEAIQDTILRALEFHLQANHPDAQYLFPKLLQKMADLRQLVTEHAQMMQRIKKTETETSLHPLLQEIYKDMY

Read-out in test [5]: Intercellular Adhesion Molecule 1 (ICAM1), ICAM1 (gene 3383)
The test can be described thus: BSK_3C_ICAM1: BioMAP Diversity Plus: 3C Assay for Intercellular Adhesion Molecule 1 (ICAM1) Biomarker Activity (AID 2283003). The following applies: primary human endothelial cells (HUVEC); actives raise or lower the signal. The procedure, abridged: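 ICAM-1 levels measured by ELISA after HUVEC cultures in the 3C system had been dosed for 24 h. Gain or loss of signal relative to DMSO was fitted in both directions.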

The nature of test [6]: BSK_3C_Proliferation: Cell Proliferation Assessment in the BioMAP Diversity Plus: 3C Assay (AID 2283006). The conditions noted are these: primary human endothelial cells (HUVEC). The procedure, abridged: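 Read-out is total protein by SRB absorbance at 560 nm, taken as a proxy for relative cell number. Primary human umbilical vein endothelium cultured below confluence was dosed for 48 h, TCA-fixed and SRB-stained; curves were fitted bidirectionally versus DMSO.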

For test [7], the target named is human Retinoid X Receptor beta (RXRb), RXRB (gene 6257) (UniProt P28702). In words: ATG_RXRb_TRANS: Attagene TRANS-FACTORIAL HepG2 Assay for human Retinoid X Receptor beta (RXRb) (AID 2283013; active = hit-call score of the fitted dose curve at least 0.9, where 1 is the maximum). The procedure, abridged: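 Transfect HepG2 with GAL4-UAS multi-reporter constructs (chimeric NR-Gal4, TRANS format); dose compound 24 h; isolate RNA, RT-PCR, FAM primer extension, HpaI digest; quantify by capillary electrophoresis; positive direction vs DMSO.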
Chain of human Retinoid X Receptor beta (RXRb), RXRB (gene 6257) (P28702 whole entry, looked up, the tested form may be a part): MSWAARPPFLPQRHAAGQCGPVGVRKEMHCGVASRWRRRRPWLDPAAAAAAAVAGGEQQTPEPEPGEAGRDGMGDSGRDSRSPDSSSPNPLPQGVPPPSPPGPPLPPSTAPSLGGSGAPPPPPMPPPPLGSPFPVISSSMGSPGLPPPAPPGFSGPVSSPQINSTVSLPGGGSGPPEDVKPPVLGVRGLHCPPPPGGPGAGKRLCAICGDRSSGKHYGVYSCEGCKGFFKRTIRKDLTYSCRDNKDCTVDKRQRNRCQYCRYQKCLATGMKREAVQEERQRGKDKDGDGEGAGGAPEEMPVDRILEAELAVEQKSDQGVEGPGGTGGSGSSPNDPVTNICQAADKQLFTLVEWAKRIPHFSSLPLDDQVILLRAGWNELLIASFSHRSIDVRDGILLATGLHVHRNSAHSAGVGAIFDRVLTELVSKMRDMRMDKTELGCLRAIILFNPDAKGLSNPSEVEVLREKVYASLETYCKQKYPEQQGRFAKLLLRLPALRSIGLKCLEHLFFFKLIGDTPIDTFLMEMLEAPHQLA

Read-out in test [8]: E-selectin (Homo sapiens) (UniProt P16581)
In words: BSK_3C_Eselectin: BioMAP Diversity Plus: 3C Assay for Eselectin Biomarker Activity (AID 2283015).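 As to outcome: cell surface E-selectin protein quantified by ELISA 24 h after dosing.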 The following applies: primary human endothelial cells (HUVEC); actives raise or lower the signal. The procedure, abridged: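 E-selectin ELISA readout, fitted bidirectionally relative to DMSO, taken 24 h post-dosing in HUVEC cultures of the 3C system. Overt cytotoxicity tracked with sulforhodamine B staining of parallel wells.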

Read-out in test [9]: Interleukin-1 alpha (IL1a), IL1A (gene 3552)
In words: BSK_BE3C_IL1a: BioMAP Diversity Plus: BE3C Assay for Interleukin-1 alpha (IL1a) Biomarker Activity (AID 2283016). The following applies: primary human bronchial epithelial cells; actives raise or lower the signal. The procedure, abridged: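 BE3C primary human bronchial epithelium; cpd 24 h; IL-1a by ELISA; bidirectional fit vs DMSO; parallel SRB (0.1% SRB, 10% TCA fix, 560 nm) for cytotoxicity.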

Read-out in test [10]: Monocyte Chemoattractant Protein-1 (MCP1), CCL2 (gene 6347)
In words: BSK_4H_MCP1: BioMAP Diversity Plus: 4H Assay for Monocyte Chemoattractant Protein-1 (MCP1) Biomarker Activity (AID 2283018). The following applies: primary human endothelial cells (HUVEC); actives raise or lower the signal. The procedure, abridged: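 ELISA read-out of MCP-1 from human vascular endothelial primary cells taken at 24 hours after compound exposure. Activity was fitted in both directions relative to DMSO, which served as negative control.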

For test [11], the target named is human Retinoic Acid Receptor beta (RARb), RARB (gene 5915) (UniProt P10826). The test can be described thus: ATG_RARb_TRANS: Attagene TRANS-FACTORIAL HepG2 Assay for human Retinoic Acid Receptor beta (AID 2283004; active = hit-call score of the fitted dose curve at least 0.9, where 1 is the maximum). The procedure, abridged:
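Induction of reporter mRNA from a chimeric RARb-Gal4 construct was measured by RT-PCR, FAM labelling, HpaI digestion and capillary electrophoresis. Measurements followed 24 h compound treatment of transiently transfected human HepG2 liver cells, with DMSO as baseline.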

For test [12], the target named is Retinoic acid receptor alpha (Homo sapiens) (UniProt P10276). In words: ATG_RARa_TRANS: Attagene TRANS-FACTORIAL HepG2 Assay for human Retinoic Acid Receptor alpha (RARa) (AID 2283005; active = hit-call score of the fitted dose curve at least 0.9, where 1 is the maximum). The procedure, abridged:
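HepG2 transiently transfected with multiplex GAL4-UAS reporter units including a human RARa–GAL4 chimera; 24 h compound exposure. Reporter mRNA quantified by RT-PCR, 6-FAM labeling and capillary electrophoresis; gain of signal versus DMSO.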

Test [13] has as its target Peroxisome proliferator-activated receptor gamma (Homo sapiens) (UniProt P37231). The test can be described thus: ATG_PPARg_TRANS: Attagene TRANS-FACTORIAL HepG2 Assay for human Peroxisome Proliferator-activated Receptor-gamma (PPARg) (AID 2283007; active = hit-call score of the fitted dose curve at least 0.9, where 1 is the maximum). The procedure, abridged: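 Multiplexed reporter transcription units in HepG2, 24 h dosing, reporter transcripts quantified by fluorescent RT-PCR and capillary electrophoresis. Increase over DMSO scored.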

The target in test [14] is Nuclear receptor subfamily 1 group I member 2 (Homo sapiens) (UniProt O75469). In words: ATG_PXR_TRANS: Attagene TRANS-FACTORIAL HepG2 Assay for human Pregnane X Receptor (PXR) (AID 2283008; active = hit-call score of the fitted dose curve at least 0.9, where 1 is the maximum). The procedure, abridged: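 Read-out is fluorescence of labelled reporter cDNA fragments separated by capillary electrophoresis after RT-PCR and HpaI digestion. Source: HepG2 cells carrying PXR-GAL4/UAS reporter constructs, treated 24 h; activity fitted upward relative to DMSO.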
Chain of Nuclear receptor subfamily 1 group I member 2 (Homo sapiens) (O75469 whole entry, looked up, the tested form may be a part): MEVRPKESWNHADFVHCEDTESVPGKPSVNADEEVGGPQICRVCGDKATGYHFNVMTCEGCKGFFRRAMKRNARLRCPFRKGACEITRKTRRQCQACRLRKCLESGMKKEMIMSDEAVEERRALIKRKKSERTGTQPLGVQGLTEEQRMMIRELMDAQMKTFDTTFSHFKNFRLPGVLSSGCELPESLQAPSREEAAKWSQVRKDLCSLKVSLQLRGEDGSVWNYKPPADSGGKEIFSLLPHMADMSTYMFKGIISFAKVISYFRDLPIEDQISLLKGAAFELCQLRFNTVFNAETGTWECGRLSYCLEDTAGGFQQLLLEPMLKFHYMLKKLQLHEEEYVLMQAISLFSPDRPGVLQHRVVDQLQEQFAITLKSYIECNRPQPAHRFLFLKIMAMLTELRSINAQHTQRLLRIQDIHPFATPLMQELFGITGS

The target of test [15] is human Retinoic Acid Receptor gamma (RARg), RARG (gene 5916) (UniProt P13631). In words: ATG_RARg_TRANS: Attagene TRANS-FACTORIAL HepG2 Assay for human Retinoic Acid Receptor gamma (RARg) (AID 2283009; active = hit-call score of the fitted dose curve at least 0.9, where 1 is the maximum). The procedure, abridged:
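Transient transfection of HepG2 with multi-reporter constructs, then 24 h chemical treatment. Total RNA isolated, reverse-transcribed, PCR-amplified, fluorescently labelled and resolved by capillary electrophoresis; activity scored as mRNA induction versus DMSO.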

Test [16] concerns the target human RAR-related Orphan Receptor beta (RORb), RORB (gene 6096) (UniProt Q92753). In words: ATG_RORb_TRANS: Attagene TRANS-FACTORIAL HepG2 Assay for human RAR-related Orphan Receptor beta (RORb) (AID 2283010; active = hit-call score of the fitted dose curve at least 0.9, where 1 is the maximum). The procedure, abridged: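 Readout is reporter-gene mRNA induction, detected as fluorescence after RT-PCR and capillary electrophoresis, fitted for gain of signal against DMSO controls. Transiently transfected HepG2 liver cells carrying GAL4-UAS reporter constructs were treated for 24 hours.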

Test [17] has as its target human RAR-related Orphan Receptor gamma (RORg), RORC (gene 6097) (UniProt P51449). In words: ATG_RORg_TRANS: Attagene TRANS-FACTORIAL HepG2 Assay for human RAR-related Orphan Receptor gamma (RORg) (AID 2283011; active = hit-call score of the fitted dose curve at least 0.9, where 1 is the maximum). The procedure, abridged: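 Reporter transcripts from a transfected RORg-GAL4 chimera in HepG2 cells were quantified 24 h after dosing by RT-PCR, 6-FAM labelling, HpaI digestion and capillary electrophoresis; increases over DMSO baseline were fitted.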

Test [18] concerns the target Retinoic acid receptor RXR-alpha (Homo sapiens) (UniProt P19793). In words: ATG_RXRa_TRANS: Attagene TRANS-FACTORIAL HepG2 Assay for human Retinoid X Receptor alpha (RXRa) (AID 2283012; active = hit-call score of the fitted dose curve at least 0.9, where 1 is the maximum). The procedure, abridged:
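Transient transfection of human HepG2 with multiple GAL4-UAS reporter constructs; 24 h compound exposure; total RNA isolated, reverse-transcribed, PCR-amplified, 6-FAM labelled, HpaI-cut, resolved by capillary electrophoresis. Positive-direction fit versus DMSO.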

The target of test [19] is human Thyroid Receptor alpha (THRa1), THRA (gene 7067) (UniProt P10827). In words: ATG_THRa1_TRANS: Attagene TRANS-FACTORIAL HepG2 Assay for human Thyroid Receptor alpha (THRa1) (AID 2283014; active = hit-call score of the fitted dose curve at least 0.9, where 1 is the maximum). The procedure, abridged:
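Transcripts from GAL4-UAS-driven reporters, measured after 24 h compound exposure by RT-PCR plus capillary electrophoresis of 6-FAM-labeled fragments, were fitted for gain of signal relative to DMSO. Cells: transiently transfected HepG2 expressing NR-Gal4 chimeras.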

Read-out in test [20]: Monocyte Chemoattractant Protein-1 (MCP1), CCL2 (gene 6347)
In words: BSK_3C_MCP1: BioMAP Diversity Plus: 3C Assay for Monocyte Chemoattractant Protein-1 (MCP1) Biomarker Activity (AID 2283017). The conditions noted are these: primary human endothelial cells (HUVEC); actives raise or lower the signal. The procedure, abridged:
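MCP-1 was measured by ELISA 24 h after dosing in primary HUVEC 3C cultures and fitted in both directions relative to DMSO; cytotoxicity was checked by SRB total-protein staining in parallel wells.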

Records with an inconclusive call do not appear. Calls of active or inactive are those of the source. The calls were made as follows, unless noted: active = hit-call score of the fitted dose curve at least 0.9, where 1 is the maximum; inactive = score below 0.9.

Chain of human Thyroid Receptor alpha (THRa1), THRA (gene 7067) (P10827 whole entry, looked up, the tested form may be a part): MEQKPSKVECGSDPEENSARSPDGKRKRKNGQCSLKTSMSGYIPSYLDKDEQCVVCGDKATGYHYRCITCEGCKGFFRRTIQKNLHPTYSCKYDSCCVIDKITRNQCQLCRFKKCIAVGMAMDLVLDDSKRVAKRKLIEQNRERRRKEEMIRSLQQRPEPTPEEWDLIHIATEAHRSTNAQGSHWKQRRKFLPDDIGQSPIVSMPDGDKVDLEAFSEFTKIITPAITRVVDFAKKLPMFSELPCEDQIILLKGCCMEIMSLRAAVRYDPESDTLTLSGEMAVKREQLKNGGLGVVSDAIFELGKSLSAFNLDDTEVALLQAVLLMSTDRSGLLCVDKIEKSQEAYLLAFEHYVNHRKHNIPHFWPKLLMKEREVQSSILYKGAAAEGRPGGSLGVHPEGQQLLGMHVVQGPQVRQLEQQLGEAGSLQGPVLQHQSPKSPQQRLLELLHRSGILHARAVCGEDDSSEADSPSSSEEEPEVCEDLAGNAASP
Chain of Peroxisome proliferator-activated receptor gamma (Homo sapiens) (P37231 whole entry, looked up): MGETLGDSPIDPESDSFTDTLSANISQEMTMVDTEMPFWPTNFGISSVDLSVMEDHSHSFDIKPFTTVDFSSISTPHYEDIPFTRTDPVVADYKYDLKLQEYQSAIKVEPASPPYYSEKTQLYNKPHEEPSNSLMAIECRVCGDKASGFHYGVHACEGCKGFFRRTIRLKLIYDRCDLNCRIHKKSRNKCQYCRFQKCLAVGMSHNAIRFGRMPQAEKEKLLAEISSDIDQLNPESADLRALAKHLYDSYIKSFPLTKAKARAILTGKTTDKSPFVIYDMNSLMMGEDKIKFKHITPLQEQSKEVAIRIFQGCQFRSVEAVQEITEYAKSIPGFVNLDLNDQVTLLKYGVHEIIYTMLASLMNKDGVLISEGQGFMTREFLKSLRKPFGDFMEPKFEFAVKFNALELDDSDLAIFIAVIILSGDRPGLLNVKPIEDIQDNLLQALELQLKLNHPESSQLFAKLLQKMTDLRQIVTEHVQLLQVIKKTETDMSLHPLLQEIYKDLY
Chain of E-selectin (Homo sapiens) (P16581 whole entry, looked up): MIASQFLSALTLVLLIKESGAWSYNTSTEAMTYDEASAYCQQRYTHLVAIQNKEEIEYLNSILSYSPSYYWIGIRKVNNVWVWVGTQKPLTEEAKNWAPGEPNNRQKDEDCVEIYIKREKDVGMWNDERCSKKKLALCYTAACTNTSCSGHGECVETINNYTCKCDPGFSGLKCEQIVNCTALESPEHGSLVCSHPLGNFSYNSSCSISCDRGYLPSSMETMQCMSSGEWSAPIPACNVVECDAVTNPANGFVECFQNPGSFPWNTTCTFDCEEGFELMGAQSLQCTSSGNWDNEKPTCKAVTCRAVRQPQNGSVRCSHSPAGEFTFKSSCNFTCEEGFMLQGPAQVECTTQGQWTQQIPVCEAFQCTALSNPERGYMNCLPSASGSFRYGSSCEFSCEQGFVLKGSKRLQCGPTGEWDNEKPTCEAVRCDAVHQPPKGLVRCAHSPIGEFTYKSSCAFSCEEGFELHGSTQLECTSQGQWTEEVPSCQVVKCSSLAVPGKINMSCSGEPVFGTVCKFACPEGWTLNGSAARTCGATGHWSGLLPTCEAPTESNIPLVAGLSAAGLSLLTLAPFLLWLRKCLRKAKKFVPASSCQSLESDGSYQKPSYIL
Chain of human RAR-related Orphan Receptor gamma (RORg), RORC (gene 6097) (P51449 whole entry, looked up, the tested form may be a part): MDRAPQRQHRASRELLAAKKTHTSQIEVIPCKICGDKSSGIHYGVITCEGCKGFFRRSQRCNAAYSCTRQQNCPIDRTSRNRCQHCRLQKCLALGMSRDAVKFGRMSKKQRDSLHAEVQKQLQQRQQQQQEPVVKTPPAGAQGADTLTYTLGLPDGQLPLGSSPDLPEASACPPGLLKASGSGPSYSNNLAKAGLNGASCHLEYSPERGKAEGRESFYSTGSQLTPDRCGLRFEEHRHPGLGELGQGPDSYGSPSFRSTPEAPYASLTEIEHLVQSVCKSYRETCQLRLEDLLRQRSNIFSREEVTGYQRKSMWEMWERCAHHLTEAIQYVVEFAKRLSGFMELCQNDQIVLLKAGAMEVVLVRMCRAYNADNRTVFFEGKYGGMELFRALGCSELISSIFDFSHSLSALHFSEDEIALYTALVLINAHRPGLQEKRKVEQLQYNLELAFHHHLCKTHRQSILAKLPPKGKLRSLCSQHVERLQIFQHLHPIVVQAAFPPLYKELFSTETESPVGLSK
Chain of Retinoic acid receptor RXR-alpha (Homo sapiens) (P19793 whole entry, looked up, the tested form may be a part): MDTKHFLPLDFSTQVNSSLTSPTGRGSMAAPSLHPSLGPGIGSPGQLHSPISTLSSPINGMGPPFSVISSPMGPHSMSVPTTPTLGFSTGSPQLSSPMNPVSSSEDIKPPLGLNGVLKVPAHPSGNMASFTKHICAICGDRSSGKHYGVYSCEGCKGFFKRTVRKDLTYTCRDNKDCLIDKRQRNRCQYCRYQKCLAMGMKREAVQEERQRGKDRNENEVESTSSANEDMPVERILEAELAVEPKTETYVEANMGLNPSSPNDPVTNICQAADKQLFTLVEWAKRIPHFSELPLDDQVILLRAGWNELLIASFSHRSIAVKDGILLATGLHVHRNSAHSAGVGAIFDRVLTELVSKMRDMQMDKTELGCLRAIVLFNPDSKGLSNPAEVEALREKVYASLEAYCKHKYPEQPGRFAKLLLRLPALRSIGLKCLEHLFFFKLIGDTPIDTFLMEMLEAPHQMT
Chain of human Retinoic Acid Receptor gamma (RARg), RARG (gene 5916) (P13631 whole entry, looked up): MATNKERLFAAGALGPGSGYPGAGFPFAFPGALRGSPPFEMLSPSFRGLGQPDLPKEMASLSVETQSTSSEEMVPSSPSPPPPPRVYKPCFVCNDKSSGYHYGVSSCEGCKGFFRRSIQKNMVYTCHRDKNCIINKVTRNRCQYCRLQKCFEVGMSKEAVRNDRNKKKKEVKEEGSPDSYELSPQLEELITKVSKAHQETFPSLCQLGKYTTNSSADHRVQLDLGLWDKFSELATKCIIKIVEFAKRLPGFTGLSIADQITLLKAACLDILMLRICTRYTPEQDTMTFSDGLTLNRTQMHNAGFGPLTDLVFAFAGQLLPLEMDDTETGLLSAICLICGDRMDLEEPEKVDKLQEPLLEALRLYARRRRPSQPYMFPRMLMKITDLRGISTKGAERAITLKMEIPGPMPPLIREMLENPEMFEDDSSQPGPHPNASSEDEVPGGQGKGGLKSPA

As to `Cn1c(-c2ccccc2)cc(-c2ccccc2)[n+]1C`, the outcome in test [1], in test [2], in [3], in [4], in test [5] and in test [6] was inactive. Further, the molecule was classed as inactive in test [7], in test [9] and in test [10]. In addition, the AC50 in test [8] was 1.56 µM (active).
In the case of `CC1(C)CON(Cc2ccccc2Cl)C1=O`, the result in test [1], in [2], in test [3], in test [4], in test [5] and in test [11] was inactive. The outcome in test [12], in test [6], in test [13], in test [14], in [15] and in test [16] was inactive. For the same molecule, the call in test [17], in test [18], in test [19], in test [8], in [9] and in [20] was inactive. In test [10], the outcome was inactive.
`CCOc1nc(F)cc2nc(S(=O)(=O)Nc3c(Cl)cccc3Cl)nn12`: the result in test [1], in [2], in test [3], in test [4], in test [5] and in [6] was inactive. Besides, the result in test [14], in [17], in test [18], in [7], in test [19] and in [8] was inactive. The result in test [9] and in [10] was inactive. Besides, the half-maximal activity concentration (AC50) in [13] was 24.6 µM (active).
`CCOC(=O)C(C)OC(=O)c1cc(Oc2ccc(C(F)(F)F)cc2Cl)ccc1[N+](=O)[O-]` (stereo not drawn): the outcome in [1], in [2], in test [5], in test [6], in test [14] and in test [15] was inactive. For the same molecule, the result in test [7], in test [19], in test [8] and in test [9] was inactive. Further, the AC50 in test [3] was 1.57 µM (active); in [13], 14.1 µM (active); in [20], 10.6 µM (active); in test [10] it was 6.5 µM (active).
